Activity calls are given as the source filed them. The calls were made as follows: active = hit-call score of the fitted dose curve at least 0.9, where 1 is the maximum; inactive = score below 0.9.
Read-out: Paternally Expressed 10 (PEG10), PEG10 (gene 23089)
Assay: LTEA_HepaRG_PEG10: Life Technologies and Expression Analysis (LTEA) Assay for Paternally Expressed 10 (PEG10) using HepaRG (AID 2283520);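 as to AC50: PEG10 transcript by qRT-PCR normalised to ACTB GAPDH and POLR2A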
Settings: mRNA level, 48 h; actives raise or lower the signal
Procedure: LTEA_HepaRG is a cell based, multiplexed-readout assay that uses HepaRG, a human liver cell line, with measurements taken at 48 hours after chemical dosing on a 96-well plate.LTEA_HepaRG_PEG10 is one of 102 assay component(s) measured in the LTEA HepaRG cell culture assay. It is a marker of Cell proliferation, survival, death.Data from the assay component LTEA_HepaRG_PEG10 was analyzed into 1 endpoint. This assay endpoint, LTEA_HepaRG_PEG10, was analyzed with bidirectional fitting relative to DMSO as the negative control and baseline of activity. Using a type of inducible reporter, measures of mRNA induction for gain or loss-of-signal activity can be used to understand regulation of transcription factor activity. To generalize the intended target to other relatable targets, this assay endpoint is annotated to the dna binding intended target family, where the subfamily is xenobiotic metabolism.
A total of 1060 chemcials from the ToxCast library were tested in eight-point concentration-response experiments. Cell culture and cytotoxicity assays were conducted at Thermo Fisher Scientific's Custom Services facility (Madison, WI). A single lot of human HepaRG cells (Thermo Fisher Scientific, Frederick, MD) was used for the cell culture experiments. 96-well format collagen type I coated plates of human HepaRG cells were prepared using established methods. Briefly, cryopreserved HepaRG cells were thawed, plated at a density of approximately 100,000 cells/well in HepaRG Thaw, Plate, and General Purpose media (HPRG770, Thermo Fisher Scientific), and incubated for 48 hours. 0.5% DMSO was selected as vehicle control to balance the requisite need of DMSO in HepaRG cultures to maintain differentiation (for example, baseline metabolism, proportions of hepatocytes vs. cholangiocytes), while enabling further hepatic receptor pathway activation (for example, PXR and CAR) in response to chemical exposure. 48 hours after plating, the culture medium was replaced with HepaRG Serum-Free Incudtion Media. Cells were exposed to each test chemical in duplicate and maintained in CO2 incubators for another 48 hours. Chemical plates were thawed to room temperature and 200x concentrations of treatment groups were prepared. 8-point conentration-reponse curves were made with the highest exposure at 100 uM, followed by half-log dilutions, all in 0.5% DMSO. Each test plate contained variouse controls, induction positive controls (1mM phenobarbital), cytotoxicity positive controls ([…] aflatoxin B1), vehicle controls (0.5% DMSO), and total lysis controls (0.5% DMSO). Cell morphology images were taken using an Essen IncuCyte FLR automated microscope, with six 96-well plates imaged in about 24 minutes. Images were captured and exported and JPEG files. Spent culture media was transfered to black-well plates for the LDH assay, and remaining media was sorted at -80 C for later use. Cells were treated with RLT buffer and frozen until shipped for gene expression analysis. Total RNA was isolated from the cell suspension in 75 uL of Buffer RLT (Qiagen, Germantown, MD 20874) by Quintiles/Expression Analysis (Durham, NC) using a custom isolation procedure. Total RNA from each plate well was transferred to a preamplification plate. Fluidigm's 96.96 Dynamic ArrayTM (Fluidigm, Amsterdam, the Netherlands) technology was used for gene expression analyses by quantitative reverse transcription polymerase chain reaction (qRT-PCR, performed by Quintiles/Expression Analysis, Durham, NC)89. Standard TaqManTM Assays (Applied Biosystems/ThermoFisher Scientific, Foster City, CA) were used to assess the expression of 93 genes selected based on their selectivity and sensitivity to important hepatic receptors known to be modulated by environmental chemicals; importance in human hepatocyte functionality; and hepatotoxicity. […]

SMILES | outcome | AC50
COC(=O)NS(=O)(=O)c1ccc(N)cc1 | inactive | –
CCNC(=O)NC(=O)C(C#N)=NOC | – | 50 µM (active)
CS(=O)(=O)c1cc(C(F)(F)F)ccc1C(=O)c1cnoc1C1CC1 | inactive | –
Cc1c(COC(=O)[C@@H]2[C@H](/C=C(\Cl)C(F)(F)F)C2(C)C)cccc1-c1ccccc1 | inactive | –
Cc1cc(C)nc(Nc2ccccc2)n1 | inactive | –
CC1(C)CCC(=Cc2ccc(Cl)cc2)C1(O)Cn1cncn1 (stereo not given) | inactive | –
CC(C)Oc1cccc(NC(=O)c2ccccc2C(F)(F)F)c1 | – | 78.5 µM (active)
COc1ccc(-c2ccccc2)cc1NNC(=O)OC(C)C | inactive | –
COCC(C)N(C(=O)CCl)c1c(C)csc1C (stereo not given) | inactive | –
CN=C=S | inactive | –
CCN(CC)C(=O)C(C)Oc1cccc2ccccc12 (stereo not given) | – | 76.5 µM (active)
CSC(=O)c1c(C(F)F)nc(C(F)(F)F)c(C(=O)SC)c1CC(C)C | inactive | –
Nc1c(Cl)c(Cl)nc(C(=O)O)c1Cl | inactive | –
CCOc1nc(F)cc2nc(S(=O)(=O)Nc3c(Cl)cccc3Cl)nn12 | inactive | –
Cn1c(-c2ccccc2)cc(-c2ccccc2)[n+]1C | – | 10.7 µM (active)
CS(=O)(=O)c1ccc(C(=O)C2C(=O)CCCC2=O)c([N+](=O)[O-])c1 | inactive | –
C=C(C)CN(CC)c1c([N+](=O)[O-])cc(C(F)(F)F)cc1[N+](=O)[O-] | inactive | –
CNC(=O)Oc1cccc2ccccc12 | inactive | –
CCNP(=S)(OC)O/C(C)=C/C(=O)OC(C)C (stereo not given) | inactive | –
COC(=O)c1c(C(F)F)nc(C(F)(F)F)c(C2=NCCS2)c1CC(C)C | inactive | –

SMILES | outcome | AC50
Cc1ccc(N=CN(C)C=Nc2ccc(C)cc2C)c(C)c1 | inactive | –
C=CCOC(=O)C(C)(C)OC(=O)c1cc(-n2c(=O)cc(C(F)(F)F)n(C)c2=O)ccc1Cl | inactive | –
CCN(CC)c1nc(C)cc(OP(=S)(OC)OC)n1 | inactive | –
CC(C)=CC1C(C(=O)OCc2coc(Cc3ccccc3)c2)C1(C)C (stereo not given) | inactive | –
CCOP(=O)(OCC)Oc1nc(Cl)c(Cl)cc1Cl | – | 59.6 µM (active)
CCSC(=O)N1CCCCCC1 | inactive | –
CC(C)(C)C(=O)C(Oc1ccc(Cl)cc1)n1cncn1 (stereo not given) | inactive | –
CCOc1nc(C(Cl)(Cl)Cl)ns1 | inactive | –
CCCCC(C#N)(Cn1cncn1)c1ccc(Cl)cc1 (stereo not given) | inactive | –
O=C(Nc1ccccc1-c1ccc(Cl)cc1)c1cccnc1Cl | – | 21 µM (active)
CCCC(=NOCC)C1=C(O)CC(CC(C)SCC)CC1=O (stereo not given) | inactive | –
COP(=S)(OC)Oc1ccc([N+](=O)[O-])c(C)c1 | inactive | –
CC(C)NC(=O)N1CC(=O)N(c2cc(Cl)cc(Cl)c2)C1=O | inactive | –
CCCN(CC)CC1COC2(CCC(C(C)(C)C)CC2)O1 (stereo not given) | inactive | –
O=P(O)(O)CCCl | inactive | –
CCOc1cc(C(C)(C)C)ccc1C1COC(c2c(F)cccc2F)=N1 (stereo not given) | inactive | –
CCCCC(O)(Cn1cncn1)c1ccc(Cl)cc1Cl (stereo not given) | – | 50 µM (active)
CO/N=C(/C1=NOCCO1)c1ccccc1Oc1ncnc(Oc2ccccc2Cl)c1F | – | 5.88 µM (active)
N#Cc1c(Cl)cccc1Cl | inactive | –
Cc1cnc(C2=NC(C)(C(C)C)C(=O)N2)c(C(=O)O)c1 (stereo not given) | inactive | –

— PubChem BioAssay (EPA / NIEHS)
